Records with an inconclusive call do not appear. Where a call stands in place of a potency, no number is given. The source made the active and inactive calls. Unless noted, the call rests on the fitted dose curve.
Tested on: not listed separately
Assay: qHTS assay to identify small molecule agonists of the estrogen related receptor signaling pathway with the pleiotropic PPARgamma coactivator (PGC) from Tox21 10K library (AID 1224842; active means well fitted activation curve with a large enough effect in the repeat runs; further: nearly all actives have a fitted effect of over 15% in size)
Conditions: PGC/ERR reporter cell line, luciferase ONE-Glo, 18 h; series mostly up to 92.4 µM
Method in brief: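 PGC/ERR reporter cells (NTP line) were seeded 2,000 per well, rested 6 h at 37 C/5% CO2, then pin-dosed with compounds in DMSO for 18 h at 37 C; luciferase read by One-Glo luminescence after 30 min at room temperature.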

Compound | outcome | activation
CC(C)COP(=O)(OCC(C)C)OCC(C)C | inactive | 
CCOC(=O)CP(=O)(OCC)OCC | inactive | 
CCOC(=O)NC(=S)Nc1ccccc1NC(=S)NC(=O)OCC | inactive | 
COC(=O)c1c(C(F)F)nc(C(F)(F)F)c(C2=NCCS2)c1CC(C)C | inactive | 
C[N+](=O)[O-] | inactive | 
[O]=[Cd] | inactive | 
CC1=NNC(=O)N(/N=C/c2cccnc2)C1 | inactive | 
N#Cc1ccncc1 | inactive | 
CCNc1nc(NC(C)C)nc(OC)n1 | inactive | 
C=C(C)[C@@H]1CC=C(C=O)CC1 | inactive | 
CC1CCC(=O)O1 (stereo not given) | inactive | 
CC(C)CC(N(C)C)C1(c2ccc(Cl)cc2)CCC1 (stereo not given) | inactive | 
O=C1c2ccccc2C(=O)c2ccccc21 |  | 5.32% [at 19 µM] (inactive)

Target: Thyrotropin receptor (Homo sapiens) (UniProt P16473)
Assay: qHTS assay to identify small molecule agonists of the thyroid stimulating hormone receptor (TSHR) signaling pathway (AID 1224843); further: nearly all actives have a fitted effect of over 45% in size
Conditions: TSHR-HEK293 cells, cAMP HTRF, agonist mode, 30 min; series mostly up to 92.4 µM
Method in brief: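 Compounds are titrated over 15 concentrations, in triplicate, onto TSHR-HEK293 cells seeded at 800/well. Plates sit 30 min at room temperature before cAMP-d2 and anti-cAMP cryptate are added; signal is read after a further hour.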

Sequence of Thyrotropin receptor (Homo sapiens) (P16473 whole entry, looked up): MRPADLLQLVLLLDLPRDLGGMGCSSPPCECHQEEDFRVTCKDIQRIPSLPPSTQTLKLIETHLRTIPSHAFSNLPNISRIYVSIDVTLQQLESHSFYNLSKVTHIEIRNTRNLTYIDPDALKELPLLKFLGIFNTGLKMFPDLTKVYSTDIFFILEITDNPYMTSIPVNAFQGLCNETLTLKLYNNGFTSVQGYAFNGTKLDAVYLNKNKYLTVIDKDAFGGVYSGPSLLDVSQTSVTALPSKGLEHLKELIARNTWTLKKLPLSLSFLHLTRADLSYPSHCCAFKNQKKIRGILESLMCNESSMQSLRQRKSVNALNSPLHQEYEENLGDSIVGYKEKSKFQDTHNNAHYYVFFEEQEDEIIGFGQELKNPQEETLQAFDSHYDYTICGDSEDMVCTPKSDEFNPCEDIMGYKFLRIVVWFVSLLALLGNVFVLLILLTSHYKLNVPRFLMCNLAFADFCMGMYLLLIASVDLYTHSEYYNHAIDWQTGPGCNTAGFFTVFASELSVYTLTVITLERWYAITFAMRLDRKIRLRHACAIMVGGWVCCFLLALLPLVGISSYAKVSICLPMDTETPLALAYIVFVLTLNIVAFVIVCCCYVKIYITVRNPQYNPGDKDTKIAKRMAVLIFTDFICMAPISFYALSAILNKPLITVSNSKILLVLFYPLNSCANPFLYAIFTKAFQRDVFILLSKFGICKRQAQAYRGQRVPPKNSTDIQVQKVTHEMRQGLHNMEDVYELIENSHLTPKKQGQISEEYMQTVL

Compound | Potency | activation
CCOC(=O)CP(=O)(OCC)OCC | inactive | 
c1cc2c(c(N3CCNCC3)c1)OCCO2 | inactive | 
C[N+](C)=CCl | inactive | 
COC(=O)c1c(C(F)F)nc(C(F)(F)F)c(C2=NCCS2)c1CC(C)C | inactive | 
OCCBr | inactive | 
C[N+](=O)[O-] | inactive | 
[O]=[Cd] | inactive | 
CC1=NNC(=O)N(/N=C/c2cccnc2)C1 | inactive | 
Cc1ncsc1CCCl | inactive | 
CC(C)CC#N | inactive | 
CC(C1CC1)C(O)(Cn1cncn1)c1ccc(Cl)cc1 (stereo not given) | inactive | 
OC(Cn1cncn1)(c1ccc(F)cc1)c1ccccc1F (stereo not given) | inactive | 
O=[N+]([O-])c1ccc(CBr)cc1 | inactive | 
COC(C)(C)C | inactive | 
NC(=O)c1cc([N+](=O)[O-])cc([N+](=O)[O-])c1 | inactive | 
OC(c1ccccc1)(c1ccccc1)C1CCNCC1 | inactive | 

Compound | Potency | activation
CCNc1nc(NC(C)C)nc(OC)n1 | inactive | 
O=C(Oc1ccc(Br)cc1)N1CCN2CCC1CC2 | inactive | 
C=C(C)[C@@H]1CC=C(C=O)CC1 | inactive | 
Clc1ccccc1N1CCNCC1 | inactive | 
CCCCP(CCCC)CCCC | inactive | 
CCSC(=O)N(CC)C1CCCCC1 | inactive | 
CC1CCC(=O)O1 (stereo not given) | inactive | 
CC(C)CC(N(C)C)C1(c2ccc(Cl)cc2)CCC1 (stereo not given) | inactive | 
O=C1c2ccccc2C(=O)c2ccccc21 |  | -2.19% [at 19 µM] (inactive)
O=C1OC(c2ccc(O)c(S(=O)(=O)O)c2)(c2ccc(O)c(S(=O)(=O)O)c2)c2c(Br)c(Br)c(Br)c(Br)c21 | inactive | 
O=[N+]([O-])c1ccc2c3c(cccc13)CC2 | inactive | 
C[C@]1(O)CC[C@H]2[C@@H]3CCC4=CC(=O)CC[C@]4(C)[C@@]3(F)[C@@H](O)C[C@@]21C | inactive | 
O=C(O)C(Br)CBr (stereo not given) | inactive | 
Cc1ncc(CNC(=O)N(CCCl)N=O)c(N)n1 | inactive | 
CNC(=O)O/N=C(\C)SC | inactive | 
O=C1CN=C(c2ccccc2)c2cc([N+](=O)[O-])ccc2N1 | inactive | 

Source: PubChem BioAssay (Tox21)
